Inconclusive results are not listed. Active and inactive are the calls of the source. Unless noted, calls come from the whole dose curve; as a rule, active = well fitted curve in the direction sought with a large enough effect in the repeat runs; inconclusive = weak or mixed curves; inactive = no such curve, though single readings can be large; an effect the other way counts as inactive or inconclusive.

Assay [1] is described as follows: qHTS assay for small molecule agonists of the p53 signaling pathway (AID 651631; calls by dose curve; note: nearly all actives have a fitted effect of over 15% in size). Summed up:
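Read-out is beta-lactamase FRET fluorescence measured 2 h after substrate addition at room temperature, in HCT-116 cells with a p53 response element-driven reporter exposed to compounds for 16 h at 37 °C.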
(qHTS replaces the single test concentration by a dilution series.)

A short description of assay [2]: qHTS assay for small molecule agonists of the p53 signaling pathway - cell viability (AID 651633; calls by dose curve;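 note: p53RE-bla HCT reporter cells with a stable beta-lactamase p53 reporter; series mostly up to about 83 µM; nearly all actives have a fitted effect of over 30% in size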). The method, boiled down: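 Viability counter-read: CellTiter-Glo luminescence (30 min, room temperature) in the same p53RE-bla plates. These plates had been exposed to compounds for 16 h at 37 C.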
A short description of assay [3]: qHTS assay for small molecules that induce genotoxicity in human embryonic kidney cells expressing luciferase-tagged ATAD5 - cell viability (AID 651634; calls by dose curve; note: nearly all actives have a fitted effect of over 25% in size). The method, boiled down: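 Fluorescence from CellTiter-Fluor, reporting protease activity within live cells, served as the viability read-out. HEK293T cells carrying luciferase-tagged ATAD5 had been treated with compound for 15.5 hr at 37C.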

Assay [4] can be described thus: qHTS assay for small molecule disruptors of the mitochondrial membrane potential - cell viability (AID 720634; calls by dose curve;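 note: human HepG2 liver cancer cells; series mostly up to about 83 µM; nearly all actives have a fitted effect of over 20% in size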). Summed up:
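Cells: HepG2, 2,000/well, attached overnight. Compound 1 hr, 37 C/5% CO2. +m-MPI dye, +CellTiter-Glo 30 min RT. Readout: luminescence (ATP).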

Assay [5] can be described thus: qHTS assay for small molecule disruptors of the mitochondrial membrane potential (AID 720635). Summed up: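 Mitochondrial membrane potential tracked with Mito-MPS dye, red aggregates (ex 540/em 590 nm) against green monomers (ex 490/em 535 nm). Compound treatment 1 hr at 37C, dye 30 min in HepG2.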
The nature of assay [6]: qHTS assay to test for compound auto fluorescence at 590 nm (red) in HepG2 cells (AID 720674). Summed up:
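Red autofluorescence (Ex/Em 540/590 nm, Rose Bengal sodium equivalents) was measured in HepG2 cells, 2,000 per well in MEM plus 10% FBS, plated overnight at 37 C. Readings were taken 1 hr after adding 23 nL compound or DMSO, at 37 C and 5% CO2.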

The nature of assay [7]: qHTS assay to test for compound auto fluorescence at 535 nm (green) in HepG2 cells (AID 720675).
The nature of assay [8]: qHTS assay to test for compound auto fluorescence at 460 nm (blue) in HEK293 cells (AID 720678). Summed up:
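Blue-channel (Ex/Em 405/460 nm) intensity measured in HEK293 cultures after overnight compound exposure at 37C; signal expressed relative to triamterene. Cells plated 2,000 per well in 10% dialyzed FBS medium and allowed 4-5 hr to attach.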

Assay [9] in a line: qHTS assay to test for compound auto fluorescence at 590 nm (red) in HEK293 cells (AID 720679). The method, boiled down:
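Red-channel autofluorescence (Ex/Em 540/590 nm; Rose Bengal sodium reference) was measured after overnight 37C, 5% CO2 exposure of attached HEK293 cells, 2,000 per well in medium with 10% dialyzed FBS.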

A short description of assay [10]: qHTS assay to test for compound auto fluorescence at 535 nm (green) in HEK293 cells (AID 720680).
Assay [11] can be described thus: qHTS assay to test for compound auto fluorescence at 460 nm (blue) in HEK293 cell free culture (AID 720681). The method, boiled down: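 Blue fluorescence (Ex 405/Em 460 nm, triamterene-equivalent) was read immediately after pin transfer of compound or DMSO into medium (DMEM, 10% FBS) without cells.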
A short description of assay [12]: qHTS assay to test for compound auto fluorescence at 535 nm (green) in HEK293 cell free culture (AID 720682). Summed up:
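Fluorescein serves as the green reference fluorophore; each compound's intrinsic emission at 535 nm (excitation 485 nm) is reported as an equivalent amount of that dye, measured in serum-containing DMEM without cells.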

Assay [13] in a line: qHTS assay to test for compound auto fluorescence at 590 nm (red) in HEK293 cell free culture (AID 720683). Summed up:
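Red-channel autofluorescence of compounds in culture medium (DMEM, 10% FBS), no cells, measured at 540/590 nm. Rose Bengal sodium is the reference fluorophore for equivalence.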

A short description of assay [14]: qHTS assay to test for compound auto fluorescence at 460 nm (blue) in HepG2 cell free culture (AID 720685). Summed up:
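Compound (23 nL) or DMSO pinned into cell-free MEM with 10% FBS; blue fluorescence read at 405/460 nm excitation/emission, expressed as auto-fluorescence equivalency to triamterene.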

Assay [15] can be described thus: qHTS assay to test for compound auto fluorescence at 535 nm (green) in HepG2 cell free culture (AID 720686).
A short description of assay [16]: qHTS assay to test for compound auto fluorescence at 460 nm (blue) in HepG2 cells (AID 720687). Summed up:
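Blue-channel autofluorescence (Ex/Em 405/460 nm, triamterene-equivalent) was measured after 1 hr compound exposure at 37 C, 5% CO2. Cells were HepG2, plated overnight at 37 C in MEM plus 10% FBS.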

The target of assay [17] is Glucocorticoid receptor (Homo sapiens) (UniProt P04150). Briefly: qHTS assay to identify small molecule agonists of the glucocorticoid receptor (GR) signaling pathway (AID 720691; active = well fitted activation curve with a large enough effect in the signal ratio in the repeat runs, not every such curve was filed as active; the % refers to the signal ratio; note: potency is the fitted concentration of half-maximal effect). The method, boiled down: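 Fluorescence intensity from LiveBLAzer B/G FRET substrate (2 h, room temperature) reports beta-lactamase expression driven by the glucocorticoid response element in GR-bla HeLa cells after 18 h compound exposure at 37 C.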
Glucocorticoid receptor (Homo sapiens), sequence (P04150 whole entry, looked up): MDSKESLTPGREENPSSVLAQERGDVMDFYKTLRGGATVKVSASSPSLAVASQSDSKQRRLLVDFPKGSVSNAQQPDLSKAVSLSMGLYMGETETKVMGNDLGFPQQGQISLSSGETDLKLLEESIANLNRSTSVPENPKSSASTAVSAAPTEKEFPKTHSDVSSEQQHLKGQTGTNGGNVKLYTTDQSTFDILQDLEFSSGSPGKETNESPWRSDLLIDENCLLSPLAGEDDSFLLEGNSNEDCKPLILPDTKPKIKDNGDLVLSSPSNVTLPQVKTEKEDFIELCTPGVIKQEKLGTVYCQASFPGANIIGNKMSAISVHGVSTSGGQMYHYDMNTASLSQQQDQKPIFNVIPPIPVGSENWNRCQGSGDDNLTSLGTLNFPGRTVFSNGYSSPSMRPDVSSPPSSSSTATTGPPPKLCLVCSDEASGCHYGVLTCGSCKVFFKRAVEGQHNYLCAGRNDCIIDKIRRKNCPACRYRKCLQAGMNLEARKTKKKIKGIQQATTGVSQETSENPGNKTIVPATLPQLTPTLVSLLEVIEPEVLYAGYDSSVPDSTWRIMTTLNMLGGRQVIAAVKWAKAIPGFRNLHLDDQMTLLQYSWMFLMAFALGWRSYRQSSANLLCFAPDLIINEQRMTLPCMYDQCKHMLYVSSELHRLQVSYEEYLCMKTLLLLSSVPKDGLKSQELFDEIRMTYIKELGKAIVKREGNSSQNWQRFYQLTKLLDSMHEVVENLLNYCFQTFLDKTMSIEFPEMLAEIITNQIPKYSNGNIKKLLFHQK

Assay [18] can be described thus: qHTS assay for small molecules that induce genotoxicity in human embryonic kidney cells expressing luciferase-tagged ATAD5 (AID 651632). Note: nearly all actives have a fitted effect of over 15% in size. The method, boiled down: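 ATAD5-luc HEK293T, 2,000 cells/well; cpd or DMSO pin-transferred; 16 hr, 37C/5% CO2; Amplite 30 min RT; luminescence.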
Assay [19] has as its target Glucocorticoid receptor (Homo sapiens) (UniProt P04150). Briefly: qHTS assay to identify small molecule antagonists of the glucocorticoid receptor (GR) signaling pathway (AID 720692; active = well fitted inhibition curve with a large enough effect in the signal ratio in the repeat runs, not every such curve was filed as active; the % refers to the signal ratio). The method, boiled down: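 HeLa GR-bla cells; cmpd + dex 5 nM final, 18 h 37 C; LiveBLAzer B/G FRET substrate 2 h RT; fluorescence intensity read. Antagonist mode, qHTS.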
A short description of assay [20]: qHTS assay to test for compound auto fluorescence at 590 nm (red) in HepG2 cell free culture (AID 720684). The method, boiled down:
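Plate contents were MEM with 10% FBS plus test compound or DMSO, no cells. Fluorescence was recorded with 540 nm excitation and 590 nm emission.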

`CCN(Cc1ccncc1)C(=O)C(CO)c1ccccc1` (stereo not given): the result in [1], in assay [2], in assay [6], in assay [7], in assay [8] and in [9] was inactive. Also, the outcome in assay [10], in assay [11], in assay [12], in [13], in assay [14] and in assay [15] was inactive. Besides, the compound was called inactive in [16]. For the same compound, the Potency result in assay [3], in assay [4], in assay [5] and in assay [17] was “inactive” in each case.
With `CCOC(=O)Nc1ccc(NCc2ccc(F)cc2)nc1N`, the Potency result in assay [18], in assay [3], in [4], in assay [5], in assay [17] and in assay [19] was “inactive” throughout. The compound was classed as inactive in assay [2], in assay [6], in assay [7], in assay [9], in assay [10] and in assay [12]. Also, the result in assay [13] and in [15] was inactive.
As for `Cn1c(N)c(N=O)c(=O)n(C)c1=O`, the outcome in assay [1], in [2], in assay [6], in [7], in assay [8] and in assay [9] was inactive. For the same compound, the outcome in [10], in assay [11], in [12], in assay [13], in assay [20] and in assay [14] was inactive. Further, the call in assay [15] and in [16] was inactive. Also, the Potency entry in [18], in [5], in assay [17] and in assay [19] was “inactive” in each case.
On to `FC1(F)C(F)(F)C(F)(F)C2(F)C(F)(F)C(F)(F)C(F)(F)C(F)(F)C2(F)C1(F)F` (stereo not given), for which the Potency entry in [18], in assay [3], in [4], in [5] and in [17] was “inactive” each time. The compound was called inactive in assay [2], in [6], in assay [7], in assay [8], in [9] and in [10]. Also, the result in assay [11], in assay [12], in assay [13], in [20], in assay [14] and in assay [15] was inactive. In addition, the result in [16] was inactive.
With `c1cnc(N2CCN(Cc3ccc4c(c3)OCO4)CC2)nc1`, the Potency entry in [18], in assay [3], in assay [4], in [5], in assay [17] and in assay [19] was “inactive” each time. The result in assay [2], in [6], in [7], in [8], in assay [9] and in [10] was inactive. For the same compound, the call in assay [11], in assay [12], in assay [13], in assay [20], in [14] and in [15] was inactive. In addition, in assay [16], the outcome was inactive.
In the case of `CCOC(=O)[C@H](CCc1ccccc1)N[C@@H](C)C(=O)N1[C@H](C(=O)O)C[C@@H]2CCC[C@@H]21`, the outcome in assay [1], in [2], in assay [6], in [7], in assay [8] and in assay [9] was inactive. In addition, the compound was classed as inactive in assay [10], in [11], in [12], in assay [13], in assay [20] and in assay [14]. The compound was called inactive in assay [15] and in [16]. Besides, the Potency entry in assay [18] and in assay [17] was “inactive” throughout.
`O=C1CC2CC1C1CCCC21` (stereo not given): the result in [1], in assay [2], in [6], in assay [7], in assay [8] and in assay [9] was inactive. Moreover, the compound was called inactive in [10], in assay [11], in assay [12], in assay [13], in [20] and in assay [14]. Moreover, the result in [15] and in assay [16] was inactive. Further, the Potency result in [3], in assay [4], in assay [5] and in assay [19] was “inactive” in each case. Moreover, the Potency in [17] is 54.9 µM (active).
Take `N[C@H](C(=O)O)c1ccc(O)cc1`: the result in assay [1], in assay [2], in assay [6], in assay [7], in [8] and in [9] was inactive. Also, the compound was classed as inactive in assay [10], in assay [11], in [12], in assay [13], in assay [20] and in assay [14]. Besides, the compound was called inactive in assay [15] and in assay [16]. For the same compound, the Potency result in assay [18], in assay [4], in assay [5], in assay [17] and in assay [19] was “inactive” in each case.

The values above are taken from PubChem BioAssay (Tox21).
